Measurements from PubChem BioAssay AID1792 (The Scripps Research Institute Molecular Screening Center, 2009).
About 130 (0.81%) of roughly 16,000 compounds were called active. No stated cut-off is given here; in the data, active means inhibition above about 75%; inactive means the rest. Shown is part of a subset that was picked to be rich in actives.

What follows are compounds tested against NADPH oxidase 1 (Homo sapiens) (UniProt Q9Y5S8) (assay: blocks human NADPH oxidase 1 activity (AID 1792)). Conditions: HT29 cells, luminol chemiluminescence ROS; at 6.7 µM; stronger effect = higher value.
Sequence of NADPH oxidase 1 (Homo sapiens) (Q9Y5S8 whole entry, looked up): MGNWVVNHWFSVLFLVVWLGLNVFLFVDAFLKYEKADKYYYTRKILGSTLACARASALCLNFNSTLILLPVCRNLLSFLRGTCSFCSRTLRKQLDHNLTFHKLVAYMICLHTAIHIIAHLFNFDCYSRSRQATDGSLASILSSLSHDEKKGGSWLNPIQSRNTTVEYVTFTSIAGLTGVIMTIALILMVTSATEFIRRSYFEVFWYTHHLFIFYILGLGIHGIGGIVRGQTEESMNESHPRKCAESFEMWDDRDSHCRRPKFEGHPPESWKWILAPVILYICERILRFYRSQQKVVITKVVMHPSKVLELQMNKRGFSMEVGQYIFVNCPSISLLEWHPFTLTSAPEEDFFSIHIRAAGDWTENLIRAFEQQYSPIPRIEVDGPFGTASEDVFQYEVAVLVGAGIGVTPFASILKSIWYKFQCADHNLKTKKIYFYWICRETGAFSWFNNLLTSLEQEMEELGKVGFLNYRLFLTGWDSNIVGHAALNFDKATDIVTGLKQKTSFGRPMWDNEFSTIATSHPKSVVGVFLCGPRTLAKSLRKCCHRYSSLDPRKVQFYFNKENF

| SMILES | inhibition |
| --- | --- |
| O=C(Nc1ccccc1C(F)(F)F)N1CCCC1c1cccnc1 (centres undefined) | -8.11% (inactive) |
| O=[N+]([O-])c1ccc(CSc2nc3cc(Cl)c(F)cc3[nH]2)cc1 | 10.8% (inactive) |
| O=C(CSC(=S)N1CCCCC1)c1c(F)cccc1F | 16% (inactive) |
| CSc1ccc(Br)cc1 | -59.5% (inactive) |
| CN(C)NC(=O)c1csnc1-c1c(Cl)cccc1Cl | -20.2% (inactive) |
| N/C(Cc1ccc(F)cc1F)=N\OC(=O)c1cccc(C(F)(F)F)c1 | -67.4% (inactive) |
| O=C1C(Nc2ccccc2)=CC(c2ccc([N+](=O)[O-])cc2)N1c1ccccc1 (centres undefined) | -5.43% (inactive) |
| Cc1cc(C(=O)NCCNS(=O)(=O)c2ccc(Cl)cc2)c(C)o1 | 2.68% (inactive) |
| CC(=O)Nc1cccc(-n2nnc(SCC(=O)c3cc(-c4ccccc4)no3)n2)c1 | -33.7% (inactive) |
| Cc1[nH]c2ccccc2c1Sc1ccc(Cl)cc1 | -26.1% (inactive) |
| COc1cccc(NC(=S)N(CCC#N)C2CCCCC2)c1 | -44.9% (inactive) |
| N#Cc1cccnc1NNC(=O)Nc1ccc(OCc2ccccc2)cc1 | 61.8% (inactive) |
| O=S(=O)(Oc1ncccc1C(F)(F)F)c1cccc(F)c1 | -33.3% (inactive) |
| CCOC(=O)NC(=O)/C(=C/NCc1cccs1)C(=O)OCC | -20.5% (inactive) |
| Cn1c(=O)c(/C(N)=N/OC(=O)c2ccccc2Cl)cn(-c2ccccc2)c1=O | -28.3% (inactive) |
| O=C(Oc1ccccc1N1CCCCC1)c1sc2ccccc2c1Cl | 85.7% (active) |
| CC1=NCCNC(C)=C1N1CCOCC1 | -21.2% (inactive) |
| N#Cc1cn(-c2cccc(C(F)(F)F)c2)c(=O)n(Cc2ccc(Cl)cc2)c1=O | 11.4% (inactive) |
| COC(=O)c1sccc1-c1ccc(/C(C)=N/NC(N)=O)o1 | -53.5% (inactive) |
| COC(=O)c1c(C)noc1-c1ccno1 | -21.7% (inactive) |
| CCCCCCCCCCCCCC#CC(O)C(N)CO (centres undefined) | -24.7% (inactive) |
| CC(=O)Nc1ccc(F)cc1F | -7.89% (inactive) |
| Cc1ccc(CC(=O)c2cccnc2)cc1 | 13.9% (inactive) |
| O=C(NCc1csc(-c2cccs2)n1)Nc1ccccc1-c1ccccc1 | 11.9% (inactive) |
| COC(=O)c1sc(S(C)=O)c(-c2ccon2)c1C (centres undefined) | -55.1% (inactive) |
| CC1=CC(=O)C(CCC2=CC(=O)C(C)=CC2=O)=CC1=O | 87.8% (active) |

| SMILES | inhibition |
| --- | --- |
| Cn1cnnc1SCC(=O)Nc1cc(C(F)(F)F)cc(C(F)(F)F)c1 | -26.6% (inactive) |
| CSc1n[nH]c(=O)n1-c1cccc(C(F)(F)F)c1 | -36.5% (inactive) |
| Cc1onc(-c2ccccc2)c1C(=O)Sc1ccc(C(F)(F)F)cn1 | -30.5% (inactive) |
| COc1cccc2c1c(NS(=O)(=O)c1cn(C)cn1)nn2C | -41.2% (inactive) |
| CC1(C)C2CC[C@](C)(C2)C1NC(=O)c1c(Cl)cccc1Cl (some centres undefined) | -15.2% (inactive) |
| O=C1OC2(CCCCC2)OC1c1ccccc1 (centres undefined) | -30.5% (inactive) |
| CSc1sc(NC(=O)N2CCOCC2)c(-c2ccc(Cl)cc2)c1C#N | 17.4% (inactive) |
| CCOC(=O)c1c[nH]n2c(=O)c3c(nc12)CCC3 | -13% (inactive) |
| CSc1nc(-n2nc(C)cc2C)nc(-c2ccco2)c1C#N | -107% (inactive) |
| C=C(C)c1cccc(C(C)(C)NC(=O)CC(C)=O)c1 | -17.3% (inactive) |
| CC(C)c1ccc(N2C(=O)/C(=C\c3ccc(-c4ccc([N+](=O)[O-])cc4)o3)SC2=S)cc1 | -23.7% (inactive) |
| Cc1noc(C)c1S(=O)(=O)NCc1cc(F)cc2c1OCOC2 | -23.9% (inactive) |
| N#Cc1nccnc1N1CCN(C(=O)c2ccccc2)CC1 | -2.33% (inactive) |
| CC(=O)Nc1ccc(NC(=O)c2cc(C)ccc2[N+](=O)[O-])c(C)c1 | -28.7% (inactive) |
| CN(Cc1nnc(-c2ccc3ccccc3c2)o1)c1nnc(C(F)(F)F)s1 | 10.6% (inactive) |
| O=C1c2ccccc2C(=O)N1CNc1ccc(C2CCCCC2)cc1 | -10.4% (inactive) |
| Cc1nn(-c2ccccc2)nc1C(=O)Nc1nnc(C2CC2)s1 | -13.2% (inactive) |
| O=C(O)CC(CC(=O)Oc1ccccc1N1CCCCC1)c1ccccc1 (centres undefined) | -24.8% (inactive) |
| CC1(C)c2ccccc2-n2c1cc(O)c(-c1ccccc1)c2=O | -50% (inactive) |
| N#Cc1c(C2CCCCC2)[nH]c(=S)[nH]c1=O | -8.73% (inactive) |
| Cc1ccc(C(=O)N2CCN(c3cccc4[nH]ccc34)CC2)cc1 | 76% (active) |
| Cc1oc(-c2ccc(Cl)cc2)cc1C(=O)N1CCN(Cc2ccccc2)CC1 | -19.5% (inactive) |
| O=S(=O)(Oc1ccc(C2SCCS2)cc1)c1ccc(Br)cc1 | 10.3% (inactive) |
| NC(=O)c1ccc(-c2csnn2)cc1 | -4.63% (inactive) |
| NS(=O)(=O)c1ccc(Oc2c(Cl)cccc2[N+](=O)[O-])cc1 | 21.2% (inactive) |
| Cc1[nH]ncc1S(=O)(=O)c1ccc(Cl)cc1 | -77.8% (inactive) |

| SMILES | inhibition |
| --- | --- |
| CC(C)(C)c1cc(NC(=O)/C(C#N)=C/c2cccc(Cl)c2Cl)c(C(N)=O)s1 | -9.18% (inactive) |
| CSc1nnc(SC)n1CCNC(=O)Nc1cccc(Cl)c1 | -65% (inactive) |
| Cc1nn2c(=O)c3c4c(sc3nc2[nH]c1=O)CCCC4 | -87% (inactive) |
| Cc1[nH]c2c(F)cc(F)cc2c(=O)c1I | -29.2% (inactive) |
| O=C1CCC(=O)N(c2ccccc2)N1 | 5.82% (inactive) |
| CC(=O)NC(Cc1c[nH]c2ccccc12)C(=O)O (centres undefined) | -15.3% (inactive) |
| CN([C@H]1CCN2CCc3ccccc3C2C1)S(C)(=O)=O (some centres undefined) | -68.5% (inactive) |
| O=S(=O)(Cc1cccc(C(F)(F)F)c1)NCc1ccc2c(c1)OCO2 | -29.2% (inactive) |
| COC(=O)c1cc(OC)c(OC)cc1NS(=O)(=O)c1ccsc1C(=O)OC | -24.8% (inactive) |
| O=C(Cn1nnc2ccccc21)NCCSCc1ccco1 | 16.2% (inactive) |
| COc1ccc(-c2nnc(SCC(O)C(F)(F)F)n2-c2cccc(OC)c2)cc1 (centres undefined) | -65.7% (inactive) |
| O=C(N[C@@H](Cc1ccc(O)cc1)C(=O)O)OCc1ccccc1 | -6.06% (inactive) |
| N#Cc1ccc(N2CCN(C(=O)c3ccco3)CC2)cc1 | -5.71% (inactive) |
| O=C(O)c1cc(=O)[nH]c2c(Cl)cc(Cl)cc12 | -17.9% (inactive) |
| FC(F)(F)c1cccc(-n2c(-c3ccncc3)n[nH]c2=S)c1 | -29.9% (inactive) |
| CC(C)CC(NC(=O)OC(C)(C)C)C(=O)OCc1ccc(CC(=O)O)cc1 (centres undefined) | -5% (inactive) |
| Cn1nc(-c2ccccc2)cc1N | 12.5% (inactive) |
| O=C(NCc1ccc2c(c1)OCO2)c1cccc2c1OCCCO2 | -22.4% (inactive) |
| CCCN(CCC)S(=O)(=O)c1ccc(C(=O)N2CC3CCC(CC3)C2)cc1 | -49.5% (inactive) |
| CSc1sc(C(=O)NC2CC2)c(-c2ccc(Cl)cc2)c1C#N | -9.35% (inactive) |
| CCOC(=O)O/N=C(\N)c1ccc(Cl)cc1 | 26% (inactive) |
| O=C(O)C1CCC1C(=O)Nc1nnc(C2CC2)s1 (centres undefined) | 12% (inactive) |
| COc1c(/C(N)=N/O)cc(C)c2c1CCC2 | 8.11% (inactive) |
| COc1cccc(NC(=S)NNC(=S)NC2CC3CCC2C3)c1 (centres undefined) | 87.8% (active) |
| N#C/C(=C\c1sccc1Oc1ccccc1)S(=O)(=O)c1ccc(C(F)(F)F)cn1 | -16.5% (inactive) |
| c1ccc(CN2CCN(Cn3nnc4ccccc43)CC2)cc1 | -54.1% (inactive) |

| SMILES | inhibition |
| --- | --- |
| CCOC(=O)c1cc(C)nc(Sc2ccccc2NC(=O)Nc2ccc(Cl)cc2)c1C#N | 34.3% (inactive) |
| O=C(c1ccccc1I)c1c[nH]c2ccccc12 | 13.6% (inactive) |
| COc1ccc(/C(C)=N/Nc2c([N+](=O)[O-])cc(C(F)(F)F)cc2[N+](=O)[O-])cc1CC#N | -38.4% (inactive) |
| O=C(O)c1ncoc1-c1cccc(Cl)c1 | -52.4% (inactive) |
| CC(=O)N1CCc2cc(NC(=S)Nc3ccccc3Cl)ccc21 | 11.8% (inactive) |
| O=C(O)CC(CC(=O)O)c1ccc(C(F)(F)F)cc1 | -30.4% (inactive) |
| OC(c1ccncc1)c1c[nH]c2ccccc12 (centres undefined) | -46.2% (inactive) |
| Clc1ccc(CO/N=C/c2nc3ccccc3s2)cc1 | -46.7% (inactive) |
| Oc1c(Cl)c(Cl)c(Cl)c2ccccc12 | -9.97% (inactive) |
| O=[N+]([O-])c1ccc(N2CCOCC2)cc1 | 23.6% (inactive) |
| O=C1NCCN1CCNS(=O)(=O)c1cc(Cl)sc1Cl | 14.5% (inactive) |
| Cc1nnsc1C(=O)N/N=C/c1ccccc1Cl | 26.6% (inactive) |
| Cc1ccc2sc(NC(=O)NC(=O)c3c(Cl)cccc3Cl)nc2c1 | -14.9% (inactive) |
| O=S(=O)(c1ccc(Cl)cc1)n1nccc1/C=C/c1cccs1 | -18.9% (inactive) |
| Cc1ccc(S(=O)(=O)NNC(=S)NC(C)(C)C)cc1 | -24.1% (inactive) |
| Cc1nc(-c2ccccc2)sc1-c1nnc(C2CC2)o1 | -8.29% (inactive) |
| COc1cc(C=C(C#N)C#N)cc(OC(C)=O)c1OC(C)=O | 93.6% (active) |
| NNC(=O)c1csc(COc2ccc(C3SCCS3)cc2)n1 | 4.76% (inactive) |
| N#Cc1cncc(Br)c1 | -66.5% (inactive) |
| CC(C)(C)OC(=O)n1ccc2cc(Br)ccc21 | -51.3% (inactive) |
| CCOC(=O)/C(C#N)=C/c1ccc(-c2nccs2)cc1C(C)(C)C | 8.33% (inactive) |
| O=C(NC(=S)Nc1nc(-c2ccc(Cl)cc2)cs1)C1CC1 | -57.1% (inactive) |
| Cc1c(CC(=O)Oc2ccc([N+](=O)[O-])cc2)sc2ccc(Cl)cc12 | 15.6% (inactive) |
| O=C(NNC(=O)C1c2ccccc2Oc2ccccc21)c1cccc(F)c1 | -30.2% (inactive) |
| O=C1c2ccccc2O[C@@H](c2ccccc2)[C@@H]1NC1CCCCC1 | -19.7% (inactive) |
| NS(=O)(=O)c1cc(C(F)(F)F)cc(C(F)(F)F)c1 | -30.4% (inactive) |
